# Rows were chosen to be rich in hits. Some 2% of all compounds tested hit in one or more screens of this group.
# ARNT TACC3 PPI – ARNT/TACC3 interaction disruption | inhibition, % at 9.99 µM | AlphaScreen His-ARNT PAS-B/GST-TACC3 binding, luminescence; TACC3 fragment carries E629A point mutation | AID 623870 | actives 0.66% (n = 390,000);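 active = mean inhibition of replicates at least 50% and at least half of replicates each reaching 50%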;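 note: 0% = complete ARNT plus TACC3 wells and 100% = ARNT alone without TACC3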
# NadD block – NadD (S. aureus) enzyme inhibition. purified NadD enzyme, colorimetric absorbance read-out. inhibition, % at 20 µM. actives 0.78% (n = 360,000). AID 602399; in the data active = inhibition above about 26%
# sPLA2-III inh – Inhibits HGIII-sPLA2 liposome hydrolysis, primary screen | Q9NZ20 | QFRET BODIPY PC-A2 liposome hydrolysis, fluorescence | inhibition, % at 12.2 µM | actives 0.56% (n = 370,000) | AID 743126;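 active = inhibition above mean plus 3 SD of compounds lying within the high and low control bounds, cut at about 19% in these data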;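 note: 0% = median of test compound wells and 100% = no enzyme DMSO wells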
# DAGLB inh – blocks human DAGLB lipase activity; Q8NCG7; HEK293T DAGLB membrane lysate, EnzChek fluorogenic substrate; inhibition, % at 5.17 µM; actives 0.059% (n = 340,000); AID 504411; in the data active = inhibition above about 34%;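 note: 0% = enzyme with vehicle and 100% = wells lacking enzyme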
# Target sequence (Q8NCG7 whole entry, looked up): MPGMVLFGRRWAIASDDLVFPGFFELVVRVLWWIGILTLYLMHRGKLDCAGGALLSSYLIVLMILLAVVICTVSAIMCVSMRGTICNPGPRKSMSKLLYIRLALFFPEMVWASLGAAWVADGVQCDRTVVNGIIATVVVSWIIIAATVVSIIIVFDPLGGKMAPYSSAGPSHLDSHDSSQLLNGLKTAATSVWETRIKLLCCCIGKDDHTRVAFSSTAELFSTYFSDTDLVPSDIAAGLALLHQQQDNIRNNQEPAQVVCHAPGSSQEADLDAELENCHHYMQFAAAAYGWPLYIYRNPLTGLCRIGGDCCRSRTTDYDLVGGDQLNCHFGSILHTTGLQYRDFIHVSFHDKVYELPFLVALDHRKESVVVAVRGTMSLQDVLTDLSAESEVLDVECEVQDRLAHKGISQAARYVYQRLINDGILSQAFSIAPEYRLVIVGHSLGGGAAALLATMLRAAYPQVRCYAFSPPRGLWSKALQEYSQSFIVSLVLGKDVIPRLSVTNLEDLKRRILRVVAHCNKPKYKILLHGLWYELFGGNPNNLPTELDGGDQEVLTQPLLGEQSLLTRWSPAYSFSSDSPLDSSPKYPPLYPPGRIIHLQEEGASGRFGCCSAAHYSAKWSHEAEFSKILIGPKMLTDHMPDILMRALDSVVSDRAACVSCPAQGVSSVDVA
# Neddylation inh – cullin neddylation inhibition; TR-FRET cullin neddylation, biochemical; inhibition, % at 25 µM; actives 0.58% (n = 360,000); AID 651699; in the data active = inhibition above about 36%
# * marks the source's active call; other numbers are inactive results; x = not tested or not shown; ! = not active in a repeat.
SMILES,ARNT TACC3 PPI,NadD block,sPLA2-III inh,DAGLB inh,Neddylation inh
Cc1c(Cc2ccccc2)sc(/N=C/c2c(O)ccc3ccccc23)c1C(N)=O,-11,36*,x,6,x
CCCN1CCCc2cc(CN)ccc21,32*,-5,14,-4,10
CC(=O)c1ccc(NC(=O)CN2C(=O)/C(=C/C=C/c3ccccc3)SC2=S)cc1,-2,36*,4,10,-2
Cc1ccc(NC(=O)CCC(=O)N/N=C/c2ccc(O)cc2O)cc1,71*,-4,-19,0,6
COc1ccc(CN2C[C@H](O)COC[C@@H]3O[C@H](CC(=O)N4CCc5ccccc5C4)CC[C@H]32)cc1,21,x,x,x,x
Cc1nc2c(=O)[nH]c(=S)n(C)c2nc1C,-3,-1,21*,-2,-9
Cc1ccc(-n2c(=S)[nH]c3nc4c(cc3c2=O)COC(C)(C)C4)cc1,-30,1,-4,-2,-80
CN(/N=C\c1ccc(O)c(O)c1)c1nc(-c2ccccc2)cc(-c2ccccc2)n1,10,33*,6,4,4
COC(=O)CCC(=O)OC1(C)C(=O)C=C2C=C(C3CC3)N(CCCOC(C)C)C=C2C1=O (configuration not stated),75*,6,x,-6,1
C[C@@H]1CCCCO[C@@H](CN(C)C(=O)Cc2ccccc2)[C@@H](C)CN([C@@H](C)CO)C(=O)c2cc(NS(=O)(=O)c3cccs3)ccc2O1,1,x,x,x,x
C[C@@H]1CN([C@H](C)CO)C(=O)c2cc(NS(=O)(=O)c3ccc(F)cc3)ccc2O[C@@H](C)CCCCO[C@@H]1CN(C)Cc1ccccc1,5,x,x,x,x
COc1cccc(/C=N/NC(=S)Nc2cccc(S(=O)(=O)N(C)C)c2)c1,13,-3,7,-1,0
Cc1cc(/C=N/n2c(COc3ccccc3)nc3ccccc3c2=O)c(O)c([N+](=O)[O-])c1,17,22,39*,18,-48
COC(=O)c1ccc(NCc2c(O)ccc(O)c2Br)cc1Cl,7,-5,34*,0,1
CN1[C@@H]2Cn3c(ccc(-c4ccccc4)c3=O)[C@H]1[C@@H](C(=O)NCC1CCCCC1)[C@@H]2CO,3,x,x,x,x
O=C(NNC(=S)Nc1ccc(F)c(Cl)c1)c1ccccc1Br,18,4,26*,5,-6
C[C@@H]1CN([C@@H](C)CO)C(=O)Cc2cc(NC(=O)Nc3cccc4ccccc34)ccc2O[C@@H]1CN(C)C(=O)Nc1ccccc1,1,x,x,x,x
Cc1c(C)c2cc(Cl)c(OCC(=O)Nc3ccccn3)cc2oc1=O,x,-7,-3,-2,-17
CCCNC(=O)N[C@H]1CC[C@@H](CC(=O)N2CCN(C)CC2)O[C@H]1CO,-1,x,x,x,x
COc1cccc(C2C3=C(N=c4s/c(=C\c5ccc(O)cc5)c(=O)n42)c2ccccc2CC3)c1OC (configuration not stated),-2,14,-3,0,11
OC(c1ccccn1)(c1ccccn1)c1ccccn1,75*,-1,4,-1,2
Cc1cccc(N2CCN(c3ccc4cc(S(=O)(=O)N5CCCCC5)ccc4n3)CC2C)c1 (configuration not stated),1,28,8,-1,-158
Cc1ccc(/C=C2\CCC3=C2OC(N)=C(C#N)C3c2ccc(C)cc2)cc1 (configuration not stated),-4,46*,x,-90,19
C/C(=N\NC(=O)CC#N)c1cc2ccccc2oc1=O,21*,3,-11,2,12
N#Cc1c(NC(=O)c2ccccc2Cl)n(Cc2ccccc2)c2nc3ccccc3nc12,x,32*,-32,8,35
SMILES,ARNT TACC3 PPI,NadD block,sPLA2-III inh,DAGLB inh,Neddylation inh
COCc1cn(CC[C@@H]2CC[C@@H](NC(=O)c3ccccc3)[C@@H](CO)O2)nn1,1,x,x,x,x
CC(=NNC(=S)Nc1ccccc1Cl)c1ccccn1,87*,3,13,7,-3
CCCCC(=O)NC(=S)NNC(=O)c1ccc(OC)cc1,54*,2,3,2,1
CC(=O)N(C)C[C@@H]1Oc2ncc(C#Cc3cccnc3)cc2C(=O)N([C@H](C)CO)C[C@H]1C,-2,x,x,x,x
COCCNC(=O)c1c[nH]c2ccc(S(=O)(=O)N3CCOCC3)cc2c1=O,-1,-2,1,2,14
C=CCN=c1scc(-c2ccccc2)n1/N=C/c1ccccn1,47*,2,-2,-8,14
Nc1cccnc1Oc1ccccc1F,0,0,-4,0,-1
CO[C@H]1CN(C)C(=O)c2cc(C#N)ccc2OCC[C@@H]2CC[C@@H](OC)[C@@H](CN(C)C(=O)[C@@H]1C)O2,-8,x,x,x,x
COc1cc(/C=N/Nc2nncn2/N=C/c2ccc(O)c(OC)c2)ccc1O,51*,-3,4,0,-10
O=c1[nH]nc(SCCS(=O)(=O)c2ccc(F)cc2)n1-c1ccccc1,x,-4,3,x,-8
COCCCNc1nc2ccccc2nc1NS(=O)(=O)c1ccc(C)c(C)c1,29,3,-20,-1,42*
COc1ccc(Nc2nc(-c3c(C)nc4ncccn34)cs2)cc1,46*,9,2,1,26
CCCNC(=O)C[C@@H]1CC[C@H]2[C@H](COc3ccc(NC(=O)c4ccc(OC)cc4)cc3C(=O)N2C)O1,2,x,x,x,x
COc1ccc(NC(=O)CN2C(=O)/C(=C3\SC(=S)N(C4CCS(=O)(=O)C4)C3=O)c3ccccc32)cc1 (configuration not stated),x,32*,-7,x,-11
CCCC(=O)Nc1ccc2c(c1)OC[C@H](C)N(C(=O)CN(C)C)C[C@@H](C)[C@H](OC)CN(C)C2=O,-3,x,x,x,x
CC(C)(C)S(=O)N1Cc2cc(C(=O)NCCCN3CCOCC3)nc(-c3cccc(-c4cc5ccccc5o4)c3)c2[C@@H]1CCO (some centres not stated),x,-6,-20,x,12
COC1=CC(=O)C(O)=C(CCCCCCC/C=C/CCCCCCCC2=C(O)C(=O)C=C(OC)C2=O)C1=O,x,51*,x,24,-10
NC(=N\N=Cc1ccco1)/C(N)=N/N=Cc1ccco1,63*,4,3,1,-25
Cc1ccc(S(=O)(=O)N(C)C[C@@H]2Oc3ccc(NC(=O)C4CCCCC4)cc3CC(=O)N([C@@H](C)CO)C[C@@H]2C)cc1,-5,x,x,x,x
COc1ccc(N=C(N)SCc2ccccn2)cc1,55*,-3,3,-3,-5
CC1=NN(c2nc3ccccc3[nH]2)C(=O)/C1=C/N(C)C,68*,1,x,2,10
COc1ccc(Nc2nnc(-c3ccccc3)c3ccccc23)cc1C(=O)N1CCCCC1,x,10,4,3,x

# Source: PubChem
